Compound activity (PubChem BioAssay)
Sampled rows, rich in hits. Any-hit rate of the full collection: about 18%.
DT40 TDP1 CPT = qHTS for Inhibitors of human tyrosyl-DNA phosphodiesterase 1 (TDP1): qHTS in cells in presence of CPT; 420,000 tested, 12% active; chicken DT40 Tdp1-/-;hTDP1 cells + 20 nM CPT, ATP luminescence, 48 h; Potency, µM (doses to about 46.2 µM), for the others: at the highest dose activity change, negative = growth inhibition, usual class: inhibitors; note: potency is the fitted concentration of half-maximal effect; % is set by controls: 0 for no effect and ±100 for the full control effect; nearly all actives have a fitted effect of over 55% in size
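Cell growth measured by CellTiter-Glo luminescence after a minimum 48 h, 37 C compound exposure with 20 nM CPT in Tdp1-knockout DT40 cells stably expressing hTDP1, seeded 400/well; qHTS titration format.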
IL-1B inflam inh = qHTS for Inhibitors of Inflammasome Signaling: IL-1-beta AlphaLISA Primary Screen; THP-1 LPS/ATP IL-1B secretion, AlphaLISA, 16 h; hits give low values; AID 743279, 2014; 360,000 tested, 4.7% active; activity change, % at 57.5 µM; in the data active = activity change below about -50%; inconclusive = mostly about -30% to -49%; note: % is set by controls: 0 for no effect and ±100 for the full control effect
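THP-1 cells pretreated 1 hr with compounds (up to 57.5 uM final), then stimulated with LPS (250 ng/mL final) plus ATP (1.25 mM final); secreted IL-1B measured by AlphaLISA after 16 hr, decreased signal indicating inhibition.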
TGFb SMAD3 inh = qHTS for Inhibitors of TGF-b; HepG2 CAGA-GFP TGF-b/SMAD3 reporter, GFP fluorescence, 18 h; TGF-beta stimulated, 500 pg/mL final; Potency, µM (highest dose often 46.1 µM), inactives show top-dose activity, negative = inhibition, most hits filed as inhibitors; 410,000 tested, 1.2% active; note: potency is the fitted concentration of half-maximal effect; % is set by controls: 0 for no effect and ±100 for the full control effect; nearly all actives have a fitted effect of over 65% in size
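Inhibition was scored as loss of TGF-beta-induced (500 pg/mL final, 18 hours, 37 degrees C) GFP in HEPG2 cells carrying a CAGA-GFP reporter, in DMEM with 1% FBS. Well GFP was summed per cell; Activity was normalised to unstimulated and stimulated DMSO wells, then concentration-response fitting.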
TDP1 cell noCPT = qHTS for Inhibitors of human tyrosyl-DNA phosphodiesterase 1 (TDP1): qHTS in cells in absence of CPT. DT40 Tdp1-/- hTDP1 cells, no CPT, ATP luminescence, 48 h. Potency, µM (series often up to 46.2 µM), for the others: top-dose activity change, negative = growth inhibition, usual class: inhibitors. 420,000 tested, 15% active. AID 686978, 2013; note: potency is the fitted concentration of half-maximal effect; % is set by controls: 0 for no effect and ±100 for the full control effect; nearly all actives have a fitted effect of over 55% in size
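Readout: luminescence from CellTiter-Glo after 30 min in the dark at RT. Cells: DT40 Tdp1-/- with stable hTDP1, 400/well. Exposure: compounds alone, ≥48 hr, 37 °C.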
TDP1 inh = qHTS Assay for Inhibitors of Tyrosyl-DNA Phosphodiesterase (TDP1) | Potency, µM (titrated, usually from 130 µM), inactives show at the top dose activity change, negative = inhibition, hits mostly inhibitors | AID 485290, 2010 | recombinant TDP1, AlphaScreen DNA substrate cleavage | 350,000 tested, 0.28% active; note: potency is the fitted concentration of half-maximal effect; % is set by controls: 0 for no effect and ±100 for the full control effect; nearly all actives have a fitted effect of over 40% in size
Target sequence (Q9NUW8 whole entry, looked up): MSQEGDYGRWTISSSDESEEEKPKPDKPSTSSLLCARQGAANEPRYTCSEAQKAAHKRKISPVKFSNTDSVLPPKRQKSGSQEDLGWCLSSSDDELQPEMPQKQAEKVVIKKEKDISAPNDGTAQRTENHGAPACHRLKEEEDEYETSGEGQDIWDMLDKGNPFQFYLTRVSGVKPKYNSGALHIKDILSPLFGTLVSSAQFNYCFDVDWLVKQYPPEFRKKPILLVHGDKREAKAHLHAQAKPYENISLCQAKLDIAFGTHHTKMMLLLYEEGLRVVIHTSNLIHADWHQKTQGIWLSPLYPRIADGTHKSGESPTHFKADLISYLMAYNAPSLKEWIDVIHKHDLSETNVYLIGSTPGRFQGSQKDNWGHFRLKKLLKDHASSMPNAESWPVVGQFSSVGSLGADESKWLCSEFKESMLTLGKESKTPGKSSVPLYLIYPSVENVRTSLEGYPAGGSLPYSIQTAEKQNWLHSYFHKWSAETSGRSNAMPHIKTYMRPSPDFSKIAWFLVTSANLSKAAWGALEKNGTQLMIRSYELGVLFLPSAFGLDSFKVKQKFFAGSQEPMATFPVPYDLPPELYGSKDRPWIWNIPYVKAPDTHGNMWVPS
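Here, a 5' biotin and 3' phosphotyrosine-FITC DNA oligonucleotide reports Tdp1 activity: intact substrate bridges AlphaScreen beads, while cleavage leaves a 3' phosphate and drops signal. All incubations at room temperature.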
HepG2 tox = qHTS for Inhibitors of TGF-b: Cytotox Counterscreen; HepG2 CAGA-GFP viability, ATP luminescence, 18 h; Potency, µM (doses to about 46.1 µM), for the others: at the highest dose activity change, negative = cytotoxicity, usual class: cytotoxic; 410,000 tested, 0.76% active; AID 588856, 2011; note: potency is the fitted concentration of half-maximal effect
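CellTiter-Glo luminescence gave cytotoxicity after 18 hours at 37 degrees C. The cells were HepG2 CAGA-GFP in 1% FBS DMEM, stimulated with 500 pg/mL TGF-beta after compound addition. %Activity was normalised to no-cell wells (complete cell-killing) and DMSO (no toxicity), and curves were fitted and classified.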
Active calls of the source: *; ? = inconclusive; . = no result given; [ ] = another dose, or the depositor's remark. Unless noted, calls come from the whole dose curve; as a rule, active = well fitted curve in the direction sought with a large enough effect; inconclusive = small, poorly fitted or top-dose-only effect, or another doubt; inactive = no such curve, though single readings can be large; an effect the other way counts as inactive or inconclusive.

SMILES	DT40 TDP1 CPT	IL-1B inflam inh	TGFb SMAD3 inh	TDP1 cell noCPT	TDP1 inh	HepG2 tox
CCOc1ccc(/C=N/NC(=O)c2[nH]c3ccc(C)cc3c2C)cc1	-10.3%	-24.3	-16.7%	-26.8%	.	-9.2%
O=c1ncccn1C1OC(CO)C(O)C1O (configuration not stated)	-13.3%	22.7	9.4%	-17.0%	.	1.5%
COc1ccccc1N(C)S(=O)(=O)c1ccc(C(=O)N(C)Cc2ccc(Cl)s2)cc1	23.1µM*	?	?	14.6µM*	0.3%	-4.8%
O=C(CCl)N1CCCC1c1ccc2c(c1)OCCO2 (configuration not stated)	0.731µM*	-102.5*	?	1.16µM*	.	-174.2%
CCNC(=S)NNC(=O)c1ccccn1	20.6µM*	82.0	-11.7%	?	-3.8%	-45.6%
CCCCn1nnnc1C(c1cc2ccccc2o1)N(C)CCc1ccccc1 (configuration not stated)	?	24.9	.	20.6µM*	.	.
COCC(=O)N1CCC[C@@]2(CCN(C(=O)Nc3ccccc3)C2)C1	12.7%	.	.	0.0%	.	.
CC(C)CN(c1ccccc1)S(=O)(=O)c1nnc(NC(=O)C2CCCCC2)s1	5.17µM*	.	-8.0%	?	-2.6%	-22.3%
Cc1nnc(C)n1/N=C/c1cc(Br)cc(Br)c1O	-2.5%	24.9	-2.4%	-7.1%	-7.1%	-23.2%
Cn1c(=O)[nH]c2cc(-c3noc(-c4ccc(C#N)cc4)n3)ccc21	-3.1%	.	29.2%	-0.8%	7.7%	4.2%
CC(C)(C)C(c1nc2ccccc2[nH]1)n1c(-c2cc(Cl)cc(Cl)c2)nc2ccccc21 (configuration not stated)	?	-0.2	.	16.4µM*	.	.
Cn1cnc([N+](=O)[O-])c1Oc1cccc2ccccc12	?	.	?	29.1µM*	4.3%	-75.0%
CC1=C(C(=O)Nc2ccc(C(=O)NCCCN3CCCCC3C)cc2)SCCO1 (configuration not stated)	-20.3%	?	-5.2%	3.2%	.	-3.7%
CN(Cc1ccccc1)C(=O)COC(=O)c1ccccc1NS(=O)(=O)c1cccc(N)c1	?	8.7	?	?	3.1%	-29.2%
CCOc1cccc2sc(Nc3nc4ccc(NC(C)=O)cc4s3)nc12	18.4µM*	?	0.0%	?	-3.4%	-26.4%
CCCN1CCC(=O)N([C@H](CSc2ccccc2)CC(C)C)CC1	?	-1.6	?	?	.	-15.3%
CCOc1ccc(C(=O)c2cn(CC(=O)Nc3ccc(Cl)cc3)c3cc4c(cc3c2=O)OCO4)cc1	?	.	-11.2%	13µM*	6.4%	-2.9%
COc1ccc2c(-c3ccc(SC)cc3)c(-c3ccc(S(C)(=O)=O)cc3)sc2c1	?	-0.5	-23.1%	?	-1.5%	-38.7%
C[C@H]1CN([C@@H](C)CO)C(=O)c2cc(Br)cnc2O[C@H]1CN(C)Cc1ccccc1C(=O)O	-2.7%	24.7	12.4%	1.7%	.	10.2%
Cc1csc(NC(=O)c2cc[n+]([O-])cc2)n1	-3.6%	-3.9	5.6%	2.8%	6.1%	2.3%
COc1cc(C(=O)Nc2nc3ccccc3[nH]2)ccc1OC(F)F	20.6µM*	-20.5	-22.5%	14.6µM*	11.4%	-8.9%
Cc1oc(C)c(S(=O)(=O)NCc2cccs2)c1C(=O)O	-3.4%	5.2	-1.6%	1.2%	-2.6%	9.2%
CC(C)[C@@H](CC(=O)N[C@@H]1CCCC[C@H]1C(=O)N[C@H](CC(=O)N[C@@H](CCC(=O)O)CC(=O)O)Cc1ccccc1)NC(=O)C[C@H](Cc1ccccc1)NC(=O)[C@@H]1CNCC[C@H]1N	.	.	.	.	4.4%	.
Cc1ccc(S(=O)(=O)N2CCN(c3ncnc4scc(-c5ccccc5)c34)CC2)cc1	?	22.0	-25.0%	23.1µM*	0.3%	3.5%
O=C(N=C1SC2CS(=O)(=O)CC2N1c1ccc(F)cc1F)C1CC1 (configuration not stated)	-13.0%	2.9	-2.6%	17.7%	4.7%	-16.2%
SMILES	DT40 TDP1 CPT	IL-1B inflam inh	TGFb SMAD3 inh	TDP1 cell noCPT	TDP1 inh	HepG2 tox
CCOC(=O)[C@@H]1[C@H]2COc3ccccc3[C@@H]2N2C(=O)N(c3ccc(Cl)cc3)C(=O)[C@@]12C	-18.5%	-11.3	-0.2%	-22.2%	.	-0.3%
COc1ccc(C(=O)CCC(=O)NC2=NCCS2)cc1	?	-3.4	-5.2%	?	2.4%	1.2%
N#Cc1cccc(NC(=O)N2CCCC3(CCN(C(=O)c4cccc(F)c4)CC3)C2)c1	-11.9%	.	.	?	.	.
O=C(N/N=C\c1cccc(Cl)c1)c1n[nH]c2c1CCCC2	4.0%	?	-5.2%	-26.9%	2.8%	-13.9%
COc1ccccc1CN1C[C@@H]2C[C@@H](c3ccc4nsnc4c3)N3CCC[C@@]23C1=O	?	-18.9	-17.9%	23.1µM*	.	-29.1%
CCOC(=O)c1[nH]c2ccccc2c1NC(=O)c1ccccc1OCC	0.651µM*	.	-23.3%	0.731µM*	5.9%	-40.9%
COc1cc(C(=O)N2CCN(S(=O)(=O)c3ccc(F)cc3)CC2)cc(OC)c1OC	3.4%	40.7	-8.0%	11.3%	7.8%	8.9%
Cc1ccc(N2C(=O)N(CC(=O)N3c4ccccc4CC3C)C(=O)C2C)cc1 (configuration not stated)	-20.7%	6.2	10.9%	-27.9%	9.8%	-28.9%
COC(=O)/C=C1\SC(=NC(=O)c2cccc(Cl)c2)NC1=O	20.6µM*	-9.8	6.6%	?	3.1%	12.8%
COc1ccc(N2C(=O)CSC23C(=O)N(Cc2cccc(C(F)(F)F)c2)c2ccccc23)cc1 (configuration not stated)	?	.	-21.6%	14.6µM*	0.0%	-12.1%
Cc1c(C)n(CCN(C)C)c2ccc(C(=O)OCCN(C)C)cc12	?	-25.0	7.6%	21.1µM*	1.6%	-5.3%
Cc1onc(-c2ccccc2)c1C(=O)OCC(=O)N1CCC(C)CC1	-12.5%	14.0	3.8%	4.6%	1.3%	-2.6%
Cc1ccc(S(=O)(=O)N2[C@H](CC(=O)c3ccc(Cl)c(Cl)c3)OC[C@@H]2C(C)C)cc1	-8.4%	-4.0	.	-11.8%	.	.
Cc1ccc(C(C[N+](=O)[O-])Sc2ccc(N)cc2)cc1 (configuration not stated)	4.11µM*	.	11.2µM*	6.51µM*	10.1%	12.6µM*
Cc1cc(=O)[nH]c(N=N/C(=N/Nc2ccc(O)cc2)c2ccccc2)n1	5.8µM*	112.5	-8.7%	6.51µM*	?	-25.5%
O=C(NCc1ccco1)C1CCCN1C(=O)Nc1ccccc1[N+](=O)[O-] (configuration not stated)	14.6%	30.3	5.5%	4.3%	10.8%	-7.7%
COc1cccc(OCC(=O)NNC(=O)C(=O)Nc2ccc(OC)cc2OC)c1	?	34.3	13.1%	-18.4%	5.2%	-6.5%
COc1ccc(NC(=O)CSCC(=O)Nc2ccccc2N2CCCCC2)cc1	?	-13.0	-21.6%	29.1µM*	-7.6%	-4.4%
